Screens from PubChem BioAssay.
A selection: hits, their analogues and other compounds. The true share with any hit is near 7%.
PI5P4Ka inh – blocks human PI5P4K alpha kinase activity; P48426; PI5P4Kalpha enzyme, ADP-Glo luminescence, 60 min; stronger effect = lower value; max response, %; 330,000 compounds, 1.2% hits; AID 652105; active = max response of -50% or lower; inconclusive = between -30% and -50%; inactive = -30% or higher; also: value at the top dose of about 77 µM
Target sequence (P48426 whole entry, looked up): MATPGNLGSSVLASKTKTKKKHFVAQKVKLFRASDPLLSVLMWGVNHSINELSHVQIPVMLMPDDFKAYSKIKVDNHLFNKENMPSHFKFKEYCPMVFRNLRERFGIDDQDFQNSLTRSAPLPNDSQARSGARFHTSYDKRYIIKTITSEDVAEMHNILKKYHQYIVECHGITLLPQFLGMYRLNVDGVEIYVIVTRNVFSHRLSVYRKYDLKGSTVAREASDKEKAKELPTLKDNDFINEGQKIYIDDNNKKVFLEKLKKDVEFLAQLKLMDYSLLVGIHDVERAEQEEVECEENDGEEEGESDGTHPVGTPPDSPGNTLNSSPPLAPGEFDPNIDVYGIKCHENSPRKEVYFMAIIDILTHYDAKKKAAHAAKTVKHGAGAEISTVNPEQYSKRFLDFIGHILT
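Single end-point luminescence (ADP-Glo) quantified ADP from PI5P4Kalpha turnover; ATP 5 microM final, 1 h at RT, 0.1% CHAPS and 0.28 mM EGTA in HEPES pH 7.4.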
JMJD2A Tudor inh – inhibitors of human JMJD2A Tudor domain; AID 504339; AlphaScreen JMJD2A-Tudor / H3K4me3 peptide binding; O75164; 390,000 compounds, 4.4% hits; Potency, µM (highest dose often 114 µM), actives largely listed as inhibitors; also: nearly all actives have a fitted effect of over 50% in size
PLK1 PBD block – blocks phosphopeptide binding to human PLK1 polo-box domain; Plk1 PBD binding of FITC phosphopeptide, fluorescence polarization; AID 720504; 360,000 compounds, 2.8% hits; Potency, µM, actives largely listed as inhibitors; also: series mostly up to about 57 µM; nearly all actives have a fitted effect of over 65% in size
GCN5L2 inh – GCN5L2 (KAT2A) acetyltransferase inhibition. GCN5L2 HAT assay, ThioGlo1 CoA-SH fluorescence. Q92830. Potency, µM (doses to about 58.9 µM), hits mostly inhibitors. 390,000 compounds, 0.21% hits
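GCN5L2 (20nM final) in 50mM HEPES, 0.1mM EDTA pH 7.5, 0.01% Tween-20 was preincubated 15 min at room temperature with compound, then given ThioGlo1 (50uM), H3(1-25) peptide (75uM) and acetyl-CoA (70uM); CoA-thiol fluorescence (Ex340/Em540) was read at 0 and 20 min.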
HP1b chromo inh – blocks HP1-beta chromodomain binding to methylated histone tails. Potency, µM (series often up to 114 µM), hits mostly inhibitors. AlphaScreen HP1-beta / biotin-H3K9me3 peptide binding. AID 540317. 390,000 compounds, 0.56% hits; also: nearly all actives have a fitted effect of over 70% in size
Target sequence (P83916 whole entry, looked up): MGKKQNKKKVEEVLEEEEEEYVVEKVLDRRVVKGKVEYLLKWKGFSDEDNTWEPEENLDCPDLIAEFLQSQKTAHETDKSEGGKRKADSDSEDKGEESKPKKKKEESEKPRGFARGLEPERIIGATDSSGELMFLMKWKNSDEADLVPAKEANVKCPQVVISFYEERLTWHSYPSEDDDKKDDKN
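Compound inhibition of the preformed complex between 50 nM HP1-beta and 50 nM biotinylated H3K9me3 peptide was read by AlphaScreen. Buffer was PBS pH 7.4 with 0.01% Tween-20. Incubations ran 30 min at room temperature, with 10 ug/mL donor/acceptor beads.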
BAZ2B block – BAZ2B (human) inhibition; Q9UIF8; AlphaScreen BAZ2B-H3K14Ac peptide displacement; Potency, µM (top dose mostly 114 µM), usual class: inhibitors; 360,000 compounds, 4.4% hits; AID 504333; also: nearly all actives have a fitted effect of over 60% in size
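Compounds, titrated to a top concentration of 110 uM, were incubated 30 min at room temperature with preformed BAZ2B/acetyl-K14 H3 peptide complex (50 nM each). Proximity signal was measured by AlphaScreen after 20 min with beads.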
Numbers stand for hits; – = inactive; ? = inconclusive; · = not tested or not shown; [ ] = remark or other dose. Unless noted, calls follow the shape of the dose curve; as a rule, active = well fitted curve in the direction sought with a large enough effect; inconclusive = small, poorly fitted or top-dose-only effect, or another doubt; inactive = no such curve, though single readings can be large; an effect the other way counts as inactive or inconclusive.

SMILES | PI5P4Ka inh | JMJD2A Tudor inh | PLK1 PBD block | GCN5L2 inh | HP1b chromo inh | BAZ2B block
O=C1NC[C@H](Cc2ccccc2)N(C[C@@H]2CCCN2C[C@H](Cc2ccc(O)cc2)N2C[C@H](Cc3ccccc3)N(CCc3ccccc3)C(=O)C2=O)C1=O | – | · | – | · | · | ·
O=C(N/N=C/c1ccnc2ccccc12)c1ccccc1O | – | 100µM | – | – | – | –
Cc1cc(C)c2c(=O)cc(C(=O)NCCc3ccc(S(N)(=O)=O)cc3)oc2c1 | · | – | · | – | – | –
O=C(NCC1(O)CCCCC1)C1CCC(=O)N(CCc2ccccc2)C1 (stereo not drawn) | – | – | – | – | – | –
O=C(C(=O)N1CCN(c2ccccc2F)CC1)c1cn(CC(=O)N2CCOCC2)c2ccccc12 | – | ? | 23.8µM | – | – | –
C#CCOCCOCCOCCNc1nc(N2CCN(C(=O)[C@H](CCCCN)n3cc(CN)nn3)CC2)nc(N2CCN(C(=O)[C@H](CCC(=O)O)n3cc([C@@H](N)CCCCN)nn3)CC2)n1 | – | 89µM | – | – | – | ·
Cc1ccc(Cn2c(=O)c3c(nc4n3CCN4c3cc(C)cc(C)c3)n(C)c2=O)cc1 | · | – | · | – | – | –
Cc1ccccc1Cn1c(=O)n(Cc2ccc(Cl)cc2)c(=O)c2cccnc21 | · | – | · | – | – | –
O=C(O)c1ccc2ncsc2c1 | ? | 20µM | ? | – | – | 20µM
COc1ccc(CC(=O)N2CCN(C(=O)Cc3ccc(OC)cc3)CC2)cc1 | – | ? | ? | – | – | –
O=C(CN1C(=O)NC2(CCOc3ccccc32)C1=O)c1ccc(F)cc1 (stereo not drawn) | – | – | – | – | – | –
COc1cc(/C=C2\SC(N)=NC2=O)cc(Cl)c1O | -76 | – | – | – | – | –
CCOc1ccccc1NC(=O)c1c(NCc2sccc2C)sc2c1CCCCC2 | · | ? | · | – | – | ?
Cc1ccc(NC(=O)c2cc(N3C(=O)C=CC3=O)ccc2Cl)cc1C | -76.0 | 10µM | 5.32µM | – | ? | ?
O=C(O)c1ccccc1NS(=O)(=O)c1cccc(-n2sc3ccccc3c2=O)c1 | -97 | 1.4µM | 3.4µM | 0.45µM | – | 4µM
CCN(CC(=O)NCc1ccc(Cl)cc1)C(=O)c1ccc(C#N)cc1 | – | – | – | – | – | –
O=C(c1cc(-c2ccco2)nc2ccccc12)N1CCN(Cc2ccccc2)CC1 | – | – | – | – | – | –
Cn1c(=O)cc2c3c(c(N4CCCCC4)ccc31)C(=O)c1ccccc1-2 | – | 35.5µM | – | – | ? | 10µM
COc1ccc(Nc2nc(N3CCN(C)CC3)nc3ccccc23)c(OC)c1 | – | – | – | – | – | –
Cc1ccc(Cl)cc1NC(=O)C(NS(=O)(=O)c1cccc2nsnc12)c1ccccc1 (stereo not drawn) | · | ? | · | – | – | ·
CCc1ccc(-c2csc3[n+]2CCN3C(C)=O)cc1 | · | – | ? | – | – | ?
O=C(Cn1cc(C(=O)c2ccncc2)c(=O)c2cc(F)ccc21)Nc1ccc(Cl)cc1 | · | – | · | – | – | –
Cc1ccc([C@H]2C[C@H](O)[C@@H](n3cc(COC(=O)c4ccccc4)nn3)CN2Cc2cccs2)cc1 | – | · | – | · | · | ·
Nc1nc(C23CC4CCC(CC(C4)C2)C3)cs1 | – | – | – | – | – | –
C=CCOc1c(OC)cc(/C=N/Nc2cccc(C(=O)O)c2)c(Br)c1Br | – | 56µM | 30µM | – | ? | 40µM
SMILES | PI5P4Ka inh | JMJD2A Tudor inh | PLK1 PBD block | GCN5L2 inh | HP1b chromo inh | BAZ2B block
COc1cc(CNC(=O)c2nc(Cn3nc(C)c(Br)c3C)no2)cc(OC)c1 | – | – | – | – | – | –
O=C(CN1CCCCCC1)Nc1ccccc1 | – | 8.9µM | – | – | ? | 50µM
COc1ccc(Cl)cc1NC(=O)CN(C)C(=O)c1sccc1-c1ccccc1 | – | – | – | – | – | –
O=C1CCc2cc(S(=O)(=O)Nc3cccc4ccccc34)ccc2N1 | · | – | · | · | · | ·
C=CCn1c(SCC(=O)c2ccc(O)c(O)c2)nnc1-c1cccc(Cl)c1 | – | ? | – | – | – | 50µM
Cc1ccc(OCCCCN2CCC(C)CC2)cc1 | – | 3.2µM | – | – | ? | 50µM
Cc1cc(C)c(NC(=O)CCS(=O)(=O)c2cc3c(cc2Cl)NC(=O)CO3)c(C)c1 | · | – | · | – | – | –
Cc1ccccc1C(OCCN(C(C)C)C(C)C)c1ccccc1 (stereo not drawn) | – | 0.89µM | – | – | ? | ?
COC(=O)C(N)Cc1ccc(O)c(O)c1 (stereo not drawn) | – | – | – | – | – | –
COc1cccc(CN2CCN(c3cccc(C(F)(F)F)c3)CC2)c1OC | · | 2.24µM | – | – | ? | ?
C=CCNCc1cc(=O)n2c(-c3ccccc3)csc2n1 | – | 3.5µM | – | – | ? | 50µM
COc1cc(O)c(/C=N/NC(=O)c2ccncc2)c(OC)c1[N+](=O)[O-] | – | 50µM | – | – | – | 7.9µM
S=C(N/N=C/c1cccc2ccccc12)Nc1cccc(Cl)c1 | – | – | – | – | – | 79µM
Nc1ccc2nc(-c3ccccn3)[nH]c2c1 | – | ? | – | – | – | 45µM
Cc1cc(C)cc(OCc2cc(=O)n3c(-c4ccccc4)csc3n2)c1 | · | ? | · | – | – | 79µM
CC(Oc1ccccc1)C(=O)OCc1cc(=O)n2nc(C(C)C)sc2n1 (stereo not drawn) | · | – | · | – | – | –
CC(C)C(=O)N(c1cc2sc(=O)oc2c2ccccc12)S(=O)(=O)c1cccs1 | · | ? | – | – | – | 50µM
COc1ccccc1N1CCN(C(=O)c2ccc3[nH]c4c(c3c2)CCCC4)CC1 | – | 50.1µM | – | – | ? | 44.7µM
CCOc1ccccc1NC(=O)CSc1nc2ccccc2nc1Cc1ccc(C)cc1 | · | – | · | – | – | –
O=C(CCl)c1cc2c3c(c1)CC(=O)N3CCC2 | – | – | 1.2µM | – | – | ?
CCOC(=O)CSC1=C(C#N)C(c2ccc(Cl)cc2)C(C(=O)OC)C(=O)N1 (stereo not drawn) | · | – | 23.8µM | – | – | –
COc1ccc(Br)c2c1-c1nc(NC(=O)c3cccc(C)c3)sc1C2 | · | ? | · | – | – | ?
CCOc1ccc(Cl)cc1-c1cc(C(=O)NCc2cc(C(F)(F)F)cc(C(F)(F)F)c2)[nH]n1 | – | · | – | · | · | ·
Cc1nc(C(C)NC(=O)c2cc(COc3ccc(C)c(C)c3)on2)c(C)s1 (stereo not drawn) | – | – | – | – | – | –
O=c1[nH][nH]c(=O)n1-c1ccccc1 | – | – | – | – | – | –
SMILES | PI5P4Ka inh | JMJD2A Tudor inh | PLK1 PBD block | GCN5L2 inh | HP1b chromo inh | BAZ2B block
CCN1C(=NCCCOC(C)C)N[C@@H](CCc2ccccc2)[C@H](C(=O)NCCCOC(C)C)[C@H]1C | – | ? | 24µM | – | – | –
CCOC(=O)c1cc(-c2ccc(/C=C3/C(=O)NC(=O)C(C#N)=C3C)o2)ccc1Cl | · | 56.2µM | 3.36µM | ? | 39.8µM | 50.1µM
N=c1c2c(-c3ccccc3)c(-c3ccccc3)n(Cc3ccco3)c2ncn1Cc1ccccc1 | – | – | – | ? | – | 45µM
S=c1[nH]nc(-c2ccncc2)n1/N=C/c1cn(-c2ccccc2)nc1-c1ccccc1 | -58 | – | – | – | – | –
COc1ccc(NC(=O)CCCN2C(=O)CN(C)C2=O)c(OC)c1 | – | 50µM | – | – | – | 50µM
CCc1nc2c(OCc3cc(Cl)cc(Cl)c3)cccn2c1N(C)C(=O)Nc1ccccc1OC | – | · | – | · | · | ·
O=C(CNCc1ccco1)Nc1ccc(N2CCCCCC2)cc1 | – | 20µM | – | – | 40µM | 28µM
COc1cccc(-n2c(-c3ccc(Cl)cc3)cc3c2CC(C)(C)CC3=O)c1 | · | 8.91µM | · | – | – | 8.91µM
